Screens as filed in PubChem.
This is a sample that favours compounds with a hit; in the whole collection about 10% have one here.
JMJD2A Tudor inh – blocks the human JMJD2A Tudor domain; O75164; AlphaScreen JMJD2A-Tudor / H3K4me3 peptide binding; Potency, µM (doses to about 114 µM), without a hit: top-dose activity change, negative = inhibition, usual class: inhibitors; actives 4.4% (n = 390,000); note: % is set by controls: 0 for no effect and ±100 for the full control effect; nearly all actives have a fitted effect of over 50% in size
GLS inhibitor – blocks human kidney-isoform glutaminase activity; O94925; GLS enzymatic activity, qHTS titration; Potency, µM (doses to about 45.5 µM), for the others: at the highest dose activity change, negative = inhibition, actives largely listed as inhibitors; actives 0.21% (n = 410,000); AID 624170; note: % is set by controls: 0 for no effect and ±100 for the full control effect
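Two-point fluorescence kinetic (t0, 30 min RT) for hKGA; glutamate detected via glutamate oxidase–HRP–Amplex Red. Substrate: 1 mM L-glutamine solution; buffer 45 mM KH2PO4, pH 8.2.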
G9a block – G9a (human) methyltransferase inhibition. Potency, µM (doses to about 102 µM), for the others: at the highest dose activity, negative = inhibition, most hits filed as inhibitors. G9a H3K9 monomethylation, AlphaScreen, 2 h. actives 8.8% (n = 350,000). Q96KQ7; note: % is set by controls: 0 for no effect and ±100 for the full control effect; nearly all actives have a fitted effect of over 75% in size
Target sequence (Q96KQ7 913-1193 limits assumed): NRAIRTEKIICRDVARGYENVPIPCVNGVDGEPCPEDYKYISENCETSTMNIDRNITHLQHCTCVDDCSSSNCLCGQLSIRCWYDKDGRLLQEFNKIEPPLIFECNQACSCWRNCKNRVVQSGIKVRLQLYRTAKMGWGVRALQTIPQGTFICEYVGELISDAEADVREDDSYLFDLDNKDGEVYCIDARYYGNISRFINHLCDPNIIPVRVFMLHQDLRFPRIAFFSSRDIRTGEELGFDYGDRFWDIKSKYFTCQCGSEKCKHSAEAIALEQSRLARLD
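AlphaScreen detection with an anti-monomethyl H3K9 antibody quantified product after a 2 h room-temperature reaction containing 500 nM biotinylated H3K9 peptide, 20 µM SAM and 20 nM enzyme, which had been preincubated 15 min with compound.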
BAZ2B inh – BAZ2B (human) inhibition; AID 504333; Q9UIF8; Potency, µM (top dose mostly 114 µM), for the others: at the top dose activity change, negative = inhibition, usual class: inhibitors; AlphaScreen BAZ2B-H3K14Ac peptide displacement; actives 4.4% (n = 360,000); note: % is set by controls: 0 for no effect and ±100 for the full control effect; nearly all actives have a fitted effect of over 60% in size
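Complex of BAZ2B and biotin-H3K14Ac (50 nM apiece) forms over 30 min at RT, then faces library compounds up to 110 uM for another 30 min; AlphaScreen beads added, 20 min dark incubation, luminescence read.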
L3MBTL1 inh – inhibitors of human L3MBTL1 | AlphaScreen L3MBTL1–H3K9me1 peptide binding | Potency, µM (series often up to 57.1 µM), for inactives: at the highest dose activity, negative = inhibition, actives largely listed as inhibitors | actives 0.66% (n = 230,000) | AID 485360; note: % is set by controls: 0 for no effect and ±100 for the full control effect; nearly all actives have a fitted effect of over 60% in size
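Displacement of a biotinylated histone H3(1-15) peptide monomethylated at Lys9 (75 nM) from L3MBTL1 (50 nM) was measured by AlphaScreen after a 30 min room-temperature compound incubation; cefsulodin titration served as intraplate control.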
HP1b chromo inh – HP1-beta chromodomain-methylated histone interaction inhibition; P83916; AID 540317; actives 0.56% (n = 390,000); AlphaScreen HP1-beta / biotin-H3K9me3 peptide binding; Potency, µM (doses to about 114 µM), inactives show top-dose activity change, negative = inhibition, actives largely listed as inhibitors; note: nearly all actives have a fitted effect of over 70% in size
Target sequence (P83916 whole entry, looked up): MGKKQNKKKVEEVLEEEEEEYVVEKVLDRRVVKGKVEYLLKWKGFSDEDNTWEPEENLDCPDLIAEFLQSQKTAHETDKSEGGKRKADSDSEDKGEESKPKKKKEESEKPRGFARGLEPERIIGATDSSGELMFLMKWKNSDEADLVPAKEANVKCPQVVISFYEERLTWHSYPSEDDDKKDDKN
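HP1-beta protein (50 nM final) preincubated 30 min at room temperature with biotinylated H3(1-18)K9me3 peptide (50 nM) in PBS pH 7.4, 0.01% Tween-20, then compound added for 30 min. AlphaScreen streptavidin donor/nickel chelate acceptor beads (10 ug/mL final), 30 min dark, luminescence read.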
* = called active by the depositor; ? = inconclusive; . = no result shown; [ ] = dose if it differs, or a comment. Calls come from the whole dose curve; as a rule, active = well fitted curve in the direction sought with a large enough effect; inconclusive = small, poorly fitted or top-dose-only effect, or another doubt; inactive = no such curve, though single readings can be large; an effect the other way counts as inactive or inconclusive. Potency is the fitted concentration of half-maximal effect.

SMILES | JMJD2A Tudor inh | GLS inhibitor | G9a block | BAZ2B inh | L3MBTL1 inh | HP1b chromo inh
Cc1noc(C)c1C(=O)N1CCC[C@@]2(CCN(CC(C)C)C2)C1 | . | . | 0%[12.7 µM] | . | . | .
COc1ccc(N2CCN(c3ncnc4c3nc3n4CCCCC3)CC2)cc1 | ? | 8% | 11µM* | ? | . | -13%
CN(C)c1ccc(/C=C/C=C2/C(=O)NC(=O)N(c3ccccc3)C2=O)cc1 | ? | -3% | 16µM* | 13µM* | ? | 16µM*
Cc1oc(-c2ccccc2)nc1CN1C(=O)CN=C(c2ccccc2)c2ccccc21 | ? | -1% | ? | ? | -6% | -1%
CN1CCN(Cc2ccc(Br)s2)CC1 | 5.6µM* | 22% | 4µM* | ? | . | ?
Cc1ccc(C)c(N2CCN(c3ncnc4onc(C)c34)CC2)c1 | -6% | 12% | -9%[59 µM] | 17%[57.1 µM] | . | 53%
[Li+] | . | . | 6%[59 µM] | . | . | .
CC(Nc1cc(C)cc(C)c1)=[N+](C)CCNS(=O)(=O)c1ccc(Cl)cc1 | ? | 16% | 8.9µM* | -12% | . | 18%
COC(=O)C1=C(C)NC(C)=C(C(=O)OC)C1c1ccccc1[N+](=O)[O-] | ? | 28% | 3µM* | 40µM* | -16% | ?
O=C(NCc1ccc(Cl)cc1)C1CCCN(C(=O)c2cnn(-c3ccc(F)cc3)c2-n2cccc2)C1 (stereo not drawn) | -37% | 6% | ? | -26% | . | 18%
CC(N)Cc1c[nH]c2ccc(O)cc12 (stereo not drawn) | -17% | 61% | 7.9µM* | . | . | 39%
CN1[C@H]2CC(=O)C[C@@H]1[C@@H](O)C2 | . | . | 1%[21.5 µM] | . | . | .
CC[C@]1(O)CC[C@H]2[C@@H]3CCC4=CCCC[C@@H]4[C@H]3CC[C@@]21C | . | 4% | ? | . | . | .
Oc1ccc2c3c1O[C@H]1[C@@H](O)C=CC4[C@@H](C2)NCC[C@@]341 (stereo partly drawn) | . | -7% | . | . | . | .
COc1ccc(CCNCc2ccccc2)cc1 | 7.1µM* | -1% | 5%[2.33 µM] | 25µM* | . | ?
Cc1cc(C)nc(NS(=O)(=O)c2ccc(N=Cc3c(O)n(C)c(=O)n(C)c3=O)cc2)n1 | -20% | -7% | 10%[59 µM] | -9% | 1% | 37%
Cc1ccc(Cl)cc1NC(=O)N(Cc1ccc2c(c1)OCO2)C1CCN(Cc2ccccc2)CC1 | ? | 6% | ? | ? | . | 7%
O=C1C[C@@H]2OCC=C3CN4CC[C@]56c7ccccc7N1[C@@H]5[C@@H]2[C@H]3C[C@H]46 (tested in a mixture with another compound) | . | -3% | 9%[59 µM] | . | . | .
O=C(N/N=C/c1c(O)n(C2CC2)c(=S)[nH]c1=O)c1ccccc1O | 40µM* | ? | 25%[59 µM] | 45µM* | -16% | 17%
CC12CCC3C4CCC(=O)C(O)=C4CCC3C1CCC2OC(=O)CCC1CCCC1 (stereo not drawn) | . | 3% | 7%[12.7 µM] | . | . | .
CCCCCCCn1c(=O)c(C(=O)Nc2cnccn2)c(O)c2ccccc21 | 8% | 17% | 0% | 5% | 11% | 70%
O=C(CN1CCCCC1)NNC(=O)c1cccc(Br)c1 | -16% | 21% | 15% | 2% | . | 47%
COc1ccc(C(=O)CN2CCCCC2)cc1 | -3% | 7% | ? | -13% | -13% | 38%
CCOP(=O)(C1=C(O)C(=O)C(C(C)(C)C)=CC1=O)c1ccccc1 (stereo not drawn) | -21% | 28% | 56µM* | -24% | . | 17%
O=C(Cc1ccccc1)N1CCN(CC2CC3C=CC2C3)CC1 (stereo not drawn) | 4.5µM* | 0% | ? | 32µM* | 4% | 50µM*
SMILES | JMJD2A Tudor inh | GLS inhibitor | G9a block | BAZ2B inh | L3MBTL1 inh | HP1b chromo inh
OC1(c2ccc(Cl)cc2)CCN(Cc2c[nH]c3ccccc23)CC1 | -34% | 9% | 30%[59 µM] | . | . | -16%
C=CC[N+]1(C)CCC23c4c5ccc(O)c4O[C@H]2C(=O)CC[C@@]3(O)C1C5 (stereo partly drawn) | . | 71% | 31%[59 µM] | . | . | .
CCCCCCCSc1cc(OC)c(CCN(C)C)cc1OC | 35µM* | 0% | ? | 25µM* | ? | ?
CCCOC(=O)Cc1ccc(OCC(=O)N(CC)CC)c(OC)c1 | . | -3% | . | . | . | .
COc1ccc2[nH]cc(CCN)c2c1 | 50µM* | -5% | 9%[59 µM] | ? | -7% | -31%
CCOCCCNC(=O)c1c[nH]c2ccc(S(=O)(=O)N(C)c3ccc(Cl)cc3F)cc2c1=O | -23% | 2% | 2%[59 µM] | 0% | . | 49%
NC(N)=NCCC[C@@H](N)C(=O)O | . | . | 35%[59 µM] | . | . | .
CCC(C)N1CCN(C(=O)COc2ccc3ccccc3c2)CC1 (stereo not drawn) | 2.8µM* | 13% | 1.8µM* | 18µM* | . | 50µM*
Oc1cc2c(cc1CN1CCN(c3ccccc3F)CC1)OCO2 | 40µM* | 25% | 8.9µM* | ? | . | 71µM*
NNS(=O)(=O)c1ccc(Sc2ccccn2)c([N+](=O)[O-])c1 | -20% | 13% | 40µM* | -14% | -5% | 31%
O=C(CN1CC(c2ccccc2)CC1=O)Nc1cccc(F)c1 (stereo not drawn) | -20% | 2% | -36% | -13% | 1% | 2%
CCOC(=O)c1ccc2c(c1)n(Cc1ccccc1)c(C)[n+]2CC | -8% | -4% | 16% | -4% | 9% | 48%
O=C1CC=C2C3CC4N(CCC45c4cc(O)c(O)cc4N1C25)CC3=CCBr (stereo not drawn) | 3.5µM* | 24% | . | . | . | ?
CN1CCN(C(=O)Cc2ccccc2)CC1 | -7% | 4% | -1% | -8% | 5% | 65%
Cc1cccc(N2C(=O)NC(=O)/C(=C\C=C\c3ccco3)C2=O)c1 | ? | 27% | 4µM* | ? | ? | -20%
CCCCCn1c(NC(=O)c2ccco2)c(C(=O)OCC)c2nc3ccccc3nc21 | ? | -10% | 50µM* | 7% | 9% | ?
CCOc1ccc(N=C2SCCCN2C)cc1 | ? | -5% | 3.5µM* | -4% | -1% | 5%
O=C(Cc1ccc(Cl)c(Cl)c1)N1CCCCC1CN1CCCC1 (stereo not drawn) | . | . | 27µM* | . | . | .
Oc1ccc2c3c1OC1C(O)C=CC4[C@@H](C2)NCC[C@]314 (stereo partly drawn) | . | 65%[99.4 µM] | . | . | . | .
COc1cc(CCN)c(OC)cc1Br | . | -2%[99.4 µM] | . | . | . | .
